CRFBP-R2 agonist = agonists of CRF-BP/CRF-R2 complex, primary screen, cell-based, HEK293, calcium dye fluorescence, uHTS | CRF-binding protein / CRF receptor 2 complex (human) | calcium dye fluorescence (FLIPR); percent of saturating CRF peptide response | activation, % at 13.2 µM | 350,000 compounds, 0.46% hits | AID 588473, 2011;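 active = activation of at least 50%, plus an integration ratio under a set limit after plate pattern correction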
HNF4A DNA FP = change in binding of human HNF4A to DNA, primary screen, biochemical, fluorescence polarization, FITC-DNA; 1 h; AID 1224865, 2016; 360,000 compounds, 0.3% hits; activity change, % at 10 µM; Hepatocyte nuclear factor 4-alpha (Homo sapiens), P41235; in the data active = activity change above about 30%, passing the limit was not always enough
Target sequence (P41235 whole entry, looked up): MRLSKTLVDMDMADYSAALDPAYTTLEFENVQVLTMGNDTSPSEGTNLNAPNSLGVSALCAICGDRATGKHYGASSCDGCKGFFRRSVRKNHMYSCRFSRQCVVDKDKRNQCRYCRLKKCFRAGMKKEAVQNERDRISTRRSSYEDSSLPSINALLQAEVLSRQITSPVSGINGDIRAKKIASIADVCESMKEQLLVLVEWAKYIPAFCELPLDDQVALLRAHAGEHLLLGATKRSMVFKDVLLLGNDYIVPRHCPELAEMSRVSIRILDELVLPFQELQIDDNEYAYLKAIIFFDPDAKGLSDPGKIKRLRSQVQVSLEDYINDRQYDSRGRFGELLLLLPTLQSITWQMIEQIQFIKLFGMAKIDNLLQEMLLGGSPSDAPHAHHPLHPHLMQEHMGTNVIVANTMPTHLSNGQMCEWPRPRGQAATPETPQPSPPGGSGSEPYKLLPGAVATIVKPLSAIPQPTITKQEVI
TPT1 inhibitor = Candida albicans TPT1 enzyme inhibitors, primary screen, biochemical, fluorescence polarization; tRNA 2'-phosphotransferase TPT1 (Candida albicans SC5314); recombinant caTPT1, FP RNA substrate dephosphorylation; inhibition, % at 5 µM; 300,000 compounds, 0.81% hits; AID 1962, 2009;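 active = inhibition above the mean of all tested compounds plus 3 SD, set per screening campaign, cut at about 24% in these data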
IDE act = human IDE activators in live cells, primary screen, fluorescence polarization, HEK cells, FAbeta-B substrate; Insulin-degrading enzyme (Homo sapiens), P14735; FAbeta-B cleavage; 0% vehicle, 100% cell-free pure enzyme wells; activation, % at 5.96 µM; 340,000 compounds, 0.073% hits; AID 493087, 2011;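 active = activation above the mean of all tested compounds plus 3 SD, set per screening campaign, cut at about 17% in these data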
IDE inh = human IDE inhibitors in live cells, primary screen, fluorescence polarization, HEK cells, FAbetaB substrate | Insulin-degrading enzyme (Homo sapiens), P14735 | FAbetaB cleavage | inhibition, % at 5.59 µM | 320,000 compounds, 0.41% hits | AID 434962, 2010;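 active = percent inhibition above the average of all tested compounds plus 3 SD, set per screening campaign, cut at about 16% in these data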;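 note: IDE supplied by intact live HEK cells; FP after avidin binding of uncleaved biotin substrate so inhibition keeps polarization high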
caTPT1 confirm = Candida albicans TPT1 inhibitors, confirmation, biochemical, fluorescence polarization, triplicate; AID 2149, 2009; recombinant caTPT1, RNase T1 coupled; 2,400 compounds, 74% hits; shares compounds with TPT1 inhibitor; inhibition, % at 5 µM;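 active = inhibition above the primary screen limit, the mean inhibition of all tested compounds plus 3 SD, cut at about 25% in these data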
RNase T1 inh = RNase T1 inhibitors, counter-screen for TPT1 inhibitor project, biochemical, fluorescence polarization. shares compounds with TPT1 inhibitor. RNase T1 cleavage, 1536-well. inhibition, % at 5 µM. 2,400 compounds, 83% hits. AID 2153, 2009;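 active = inhibition above the solvent-only control well mean plus 3 SD, limit set per screening run, cut at about 23% in these data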;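 note: inhibitors block cleavage so intact labeled substrate keeps polarization high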
Target sequence (P00651 whole entry, looked up): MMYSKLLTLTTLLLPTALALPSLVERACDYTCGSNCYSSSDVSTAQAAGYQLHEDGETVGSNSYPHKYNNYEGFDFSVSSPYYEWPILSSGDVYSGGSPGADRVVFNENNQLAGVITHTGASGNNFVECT
A number is an active result; 0 = inactive; - = not tested or not shown. Rows were chosen to be rich in hits. Some 1.4% of all compounds tested hit in one or more screens of this group.

SMILES | CRFBP-R2 agonist | HNF4A DNA FP | TPT1 inhibitor | IDE act | IDE inh | caTPT1 confirm | RNase T1 inh
Cc1ccc(S(=O)(=O)N(C(=N)N)c2nc(N(C)C)nc(N(C)C)n2)cc1 | - | 0 | 0 | 0 | 0 | - | -
NC(=O)CC(NC(=O)Cc1ccc(Br)cc1)c1ccc(NC2CCN(Cc3ccccc3)CC2)c([N+](=O)[O-])c1 (configuration not stated) | 0 | 0 | 0 | 0 | 0 | - | -
Cc1ccc(S(=O)(=O)N(C)C[C@H]2Oc3ncc(-c4ccccc4)cc3C(=O)N([C@@H](C)CO)C[C@@H]2C)cc1 | 0 | 0 | - | - | - | - | -
COc1ccc(/C=C/c2cc[n+](C(=O)Cc3ccccc3)cc2)cc1 | 0 | 0 | 26.4 | 0 | 0 | 0 | 0
O=C1NC[C@H](CCCCN2C[C@H](Cc3ccccc3)N(CCc3ccc(O)cc3)C(=O)C2=O)N(CCC2CCCCC2)C1=O | - | 0 | - | - | - | - | -
C=CCNC(=O)c1onc(CSc2ccc(F)c(F)c2)c1C(=O)NCC=C | 0 | 0 | 0 | 0 | 0 | - | -
COc1ccc(/C=C2\SC(=S)N(NC(=O)c3ccncc3)C2=O)cc1OC | - | - | 0 | - | 0 | - | -
O=[N+]([O-])c1ccc(Nc2ccccc2)c2nonc12 | 0 | 0 | 25 | 0 | 0 | 35 | 50
Cn1c(SCc2ccc([N+](=O)[O-])cc2)nnc1-c1ccncc1 | 0 | 0 | 0 | 0 | 0 | - | -
COC(=O)NNC(=O)C12CC3CC(CC(C3)C1)C2 | 0 | 0 | 0 | 0 | 0 | - | -
Cc1ccc(Cc2c(-c3ccccc3)nc3c(Cl)cc(C(F)(F)F)cn23)cc1 | - | 0 | - | - | - | - | -
O=C(NN1C(=O)/C(=C/c2ccc(O)c([N+](=O)[O-])c2)SC1=S)c1ccccc1Cl | 0 | 0 | 75 | 0 | 0 | 55 | 66
CC1CCc2cccc3c2N1c1cc(C#N)c(C#N)cc1O3 (configuration not stated) | 0 | 0 | 26 | 0 | 0 | 0 | 31
CSc1ccc(/C=C2\C(=N)N3N=C(CC(=O)N4CCOCC4)SC3=NC2=O)cc1 | 0 | 0 | 0 | 0 | 0 | - | -
O=C(Nc1nc2c(s1)CN(Cc1ccccc1)CC2)c1cccc(S(=O)(=O)N2CCc3ccccc32)c1 | 93.5 | 0 | 125.2 | 0 | 0 | 93.7 | 93.6
CC(/C=C1\SC(=S)N(NC(=O)c2cccc(O)c2)C1=O)=C\c1ccccc1 | 0 | 0 | 0 | 0 | 0 | - | -
C=C(C)[C@@H]1C2=CC(C(=O)OC)=C(C[C@H](C(=C)C)[C@H]3O[C@H]3C3=C[C@H]1OC3=O)O2 | - | 0 | - | - | - | - | -
CCN(CC(=O)N1CCOCC1)S(=O)(=O)c1ccc(F)cc1 | 0 | 0 | 0 | 0 | 0 | - | -
Cc1ccc2oc(=O)c(/C=C(\O)CC(C)C)nc2c1 | 0 | 0 | 0 | 0 | 0 | - | -
O=C1NC(=Nc2ccccc2Cl)S/C1=C\c1cccc([N+](=O)[O-])c1O | 0 | 0 | 28 | 0 | 0 | 42 | 55
Cc1ccc(CSCC2Nc3ccc(C(=O)N4CCN(c5cccc(C)c5)C(C)C4)cc3NC2=O)cc1 (configuration not stated) | - | - | 110 | - | 0 | 0 | 33
CC(C)Nc1ccc(C(CC(N)=O)NC(=O)Cc2cccc3ccccc23)cc1[N+](=O)[O-] (configuration not stated) | 0 | 0 | 75 | 0 | 0 | 85 | 95
O=[N+]([O-])c1cccc(C2NCC(c3ccccc3Cl)c3c2[nH]c2ccccc32)c1 (configuration not stated) | 0 | 0 | 130.6 | 0 | 0 | 0 | 0
O=c1cc(O)c2sc(Nc3ccc(F)cc3)nc2[nH]1 | 0 | 0 | 35 | 0 | 0 | 0 | 29
CCCCNC(=O)c1nc(C2CCN(S(=O)(=O)c3cccc(C(F)(F)F)c3)CC2)oc1-c1ccccc1 | - | 0 | - | - | - | - | -
SMILES | CRFBP-R2 agonist | HNF4A DNA FP | TPT1 inhibitor | IDE act | IDE inh | caTPT1 confirm | RNase T1 inh
CC(C)N(CC(N)=O)C(=O)c1sc2cc(F)ccc2c1Cl | 0 | 0 | 0 | 0 | 0 | - | -
CCOC(=O)c1ccc(NC(=S)N2CCC(O)CC2)cc1 | 0 | 0 | 0 | 0 | 0 | - | -
Cc1cccc(C)c1NC(=O)CNC(=O)c1ccc(N2CCCC2=O)cc1 | 0 | 0 | - | 0 | 0 | - | -
Brc1cccc(-c2nc3ccc(Br)cn3c2Cc2ccsc2)c1 | - | 0 | - | - | - | - | -
Cc1ccc(NC(=O)CSc2n[nH]c(-c3cccnc3)n2)cc1Cl | 0 | 0 | 0 | 0 | 0 | - | -
Cc1ccccc1N1C(=O)C(Cc2ccc(F)cc2)S/C1=C(\C#N)C(N)=O (configuration not stated) | 0 | 0 | 26.4 | - | 0 | 0 | 0
CN1CCN(S(=O)(=O)c2cccc(C(=O)Nc3sc4c(c3-c3nc5ccccc5[nH]3)CCCC4)c2)CC1 | 0 | 0 | 32.9 | 0 | 0 | 34.8 | 48.0
Cn1c(SCC(=O)Nc2nccs2)nnc1-c1ccccn1 | 0 | 0 | 0 | 0 | 0 | - | -
COc1ccc2c(C)cc(SCC(=O)N3CCOCC3)nc2c1 | 0 | 0 | 73 | 0 | 0 | 61 | 73
Cc1ccc(S(=O)(=O)NCc2ccc(C(=O)N3CCCC3)cc2)cc1 | 0 | 0 | 33 | 0 | 0 | 0 | 0
CN1CCc2c(sc3nc(SCC(=O)NCc4ccco4)n(-c4ccccc4)c(=O)c23)C1 | 0 | 0 | 30 | 0 | 0 | 38 | 51
COc1cc(/C=C(\C#N)C(=O)Nc2ccc3c(c2)OCCO3)ccc1O | 0 | 0 | 57.3 | 0 | 0 | 71.4 | 76.8
Cc1cccc(N2CCN(C(=O)c3ccc4c(c3)NC(=O)C(CSCc3ccc(F)cc3)N4)CC2C)c1 (configuration not stated) | - | - | 122 | - | 0 | 62 | 74
COc1ccc(C(=O)NC(=S)NNC(=O)[C@H]2C[C@@H]2c2ccccc2)cc1OC | 0 | 0 | 0 | 0 | 0 | - | -
Cc1cc(NC(=O)/C(C#N)=C/c2ccc(-c3ccc(SC(F)F)cc3)o2)n(-c2ccccc2)n1 | 0 | 0 | 57.1 | 0 | 0 | 56.7 | 66.1
Cc1cc(C)c(C#N)c(SCC(=O)c2ccccc2)n1 | 0 | 0 | 0 | 0 | 0 | - | -
O=[N+]([O-])c1ccc(N/N=C/c2c[nH]c3ccccc23)c(S(=O)(=O)Nc2ccc(Cl)cc2)c1 | 93.8 | 64.8 | 36.5 | 0 | 0 | 106.5 | 107.6
CC1CCN(CC(=O)Nc2sc3c(c2C#N)CCC3)CC1 | 0 | 0 | 39 | 0 | 0 | 0 | 0
CCOc1cc([N+](=O)[O-])cc2c1C(=O)Nc1ccccc1O2 | 0 | 0 | 30 | 0 | 0 | 44 | 55
O=C(Nc1ccc(Cl)cc1)c1csc([C@@H]2C[C@H](O)[C@@H](CO)O2)n1 | - | 0 | - | - | - | - | -
CCc1nc2ccc(C(=O)N(C)CCN(C)C)cn2c1N(CC)C(=O)NCCc1ccccc1 | - | 0 | - | - | - | - | -
N=C1/C(=C\c2ccc(-c3cccc(Cl)c3)o2)C(=O)N=C2SC=C(c3ccccc3)N12 | 0 | 0 | 60 | 0 | 0 | 44 | 56

Assay outcomes as filed in PubChem.
